Bioassay records from PubChem.
Mtb FBA inh: inhibits M. tuberculosis FBA enzyme | AID 588726 | purified M. tuberculosis FBA, fluorescence read-out | inhibition, % at 1 µM | 360,000 compounds, 2.3% hits; in the data active = inhibition above about 27%;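 note: 0% = vehicle and 100% = reference inhibitor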
Rv3671c inh: Rv3671c (M. tuberculosis) protease inhibition | 320,000 compounds, 0.048% hits | inhibition, % at 5.96 µM; in the data active = inhibition above about 38%;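 note: extracellular domain of Rv3671c used as enzyme; 0% = enzyme with DMSO and 100% = no enzyme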
GDH-TPI inh: GDH-TPI coupled enzyme inhibition counter-screen. inhibition, % at 4.8 µM. AID 588335. 360,000 compounds, 1.2% hits. GDH-TPI coupled enzyme counterscreen, NADH absorbance; in the data active = inhibition above about 30%;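 note: 0% = DMSO wells and 100% = wells lacking the enzyme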
RecA splice inh: Mtb RecA intein splicing inhibition; P9WHJ3; cell-free RecA intein splicing, fluorescence; inhibition, % (no concentration beside the values); 290,000 compounds, 0.75% hits; AID 2221; in the data active = inhibition above about 30%;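 note: 0% = vehicle wells and 100% = reference inhibitor control wells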
Vc quorum ag: quorum light induction in luxS cqsA deficient V. cholerae. V. cholerae BH1578 lux reporter, luminescence, 6 h. 350,000 compounds, 0.16% hits. activation, % at 18.7 µM; in the data active = activation mostly above about 9.7%, no sharp cut-off
UGM FP inh: Mtb UDP-galactopyranose mutase inhibition | P9WIQ1 | purified UGM, fluorescence polarization probe displacement | inhibition, % at 10 µM | 320,000 compounds, 0.06% hits; in the data active = inhibition above about 10%, passing the limit was not always enough
Target sequence (P9WIQ1 whole entry, looked up): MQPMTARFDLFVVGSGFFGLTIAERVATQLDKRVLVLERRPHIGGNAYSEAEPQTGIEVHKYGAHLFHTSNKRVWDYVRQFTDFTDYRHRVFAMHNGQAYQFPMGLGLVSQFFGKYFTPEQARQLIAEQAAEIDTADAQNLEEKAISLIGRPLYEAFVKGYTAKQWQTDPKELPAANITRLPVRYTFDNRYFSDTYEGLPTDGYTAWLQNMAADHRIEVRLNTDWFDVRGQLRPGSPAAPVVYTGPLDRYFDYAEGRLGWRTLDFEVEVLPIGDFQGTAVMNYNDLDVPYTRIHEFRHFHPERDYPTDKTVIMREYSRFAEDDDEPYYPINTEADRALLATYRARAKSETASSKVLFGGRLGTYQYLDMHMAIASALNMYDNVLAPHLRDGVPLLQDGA
* marks the source's active call; other numbers are inactive results. Compounds with a hit are over-represented: about 4.1% of the library has one in this group of screens.

For Nc1nc2c(s1)CCc1c-2cnn1-c1ccccc1 the results were Mtb FBA inh 11, Rv3671c inh -61, GDH-TPI inh 10, RecA splice inh 98*, Vc quorum ag inactive and UGM FP inh 3.
CN(C)c1ccc(C(=O)c2ccccc2)cc1 was read as Mtb FBA inh -4, Rv3671c inh -4, GDH-TPI inh 31*, RecA splice inh 5, Vc quorum ag -7 and UGM FP inh 2.
For COc1ccc(-c2cc(=Nc3cccc(C(=O)O)c3)c3cc(C)ccc3o2)cc1 the results were Mtb FBA inh active, Rv3671c inh -1, GDH-TPI inh 22, RecA splice inh 10, Vc quorum ag inactive and UGM FP inh 0.
For CC(C)(C)CC(=O)Nc1cccc(-c2cn3cccnc3n2)c1 the results were Mtb FBA inh active, Rv3671c inh -4, GDH-TPI inh 7, RecA splice inh 0, Vc quorum ag 0 and UGM FP inh -2.
CCN(Cc1ccc(OC)c(F)c1)C(=O)CCl was read as Mtb FBA inh -1, Rv3671c inh 1, GDH-TPI inh -5, RecA splice inh 49*, Vc quorum ag 0 and UGM FP inh -1.
Screening O=C(Nc1ccc2c(c1)OCCO2)c1ccc(Br)c(S(=O)(=O)N2CCOCC2)c1 returned Mtb FBA inh -5, GDH-TPI inh 36* and Vc quorum ag 0.
`CCN1C(=O)/C(=C/N(C)C)c2ccccc21` gave Mtb FBA inh -1, Rv3671c inh 3, GDH-TPI inh 37*, RecA splice inh 1, Vc quorum ag inactive and UGM FP inh -1.
Screening Cc1cc(C)cc(Cn2c3ccc(NC(=O)NCc4ccccc4)cc3c(=O)n2C)c1 returned Mtb FBA inh 172*, GDH-TPI inh -8 and Vc quorum ag -1.
Screening O=c1/c(=C/c2ccco2)sc2n1CN(c1cccc(Br)c1)CN=2 returned Mtb FBA inh -9, Rv3671c inh 1, GDH-TPI inh 38*, RecA splice inh -3, Vc quorum ag 0 and UGM FP inh -4.
CN(C)C=NC(=O)c1ccc(N2CCN(c3ncc(C(F)(F)F)cc3Cl)CC2)cc1 was read as Mtb FBA inh 4, Rv3671c inh 2, GDH-TPI inh 19, RecA splice inh 1, Vc quorum ag -2 and UGM FP inh -1.
NC(=O)COC(=O)[C@@H]1CC(O)CN1S(=O)(=O)c1ccc2c(c1)OCCO2 (some centres undefined) was read as Mtb FBA inh 7, Rv3671c inh -2, GDH-TPI inh 11, RecA splice inh 1, Vc quorum ag 0 and UGM FP inh -2.
For COc1ccc(NC(=O)NCCc2cccc(Cl)c2)cc1OC the results were Mtb FBA inh -1, Rv3671c inh 3, GDH-TPI inh -1, RecA splice inh 1, Vc quorum ag 0 and UGM FP inh 2.
CCCN(CC(=O)Nc1cc(Cl)ccc1Cl)C(=O)/C=C/c1ccco1 was read as Mtb FBA inh 0, Rv3671c inh -10, GDH-TPI inh 12, RecA splice inh 5, Vc quorum ag 0 and UGM FP inh -3.
Screening COc1ccc(CCNc2oc(Cc3cccc4ccccc34)nc2C#N)cc1OC returned Mtb FBA inh 1, Rv3671c inh -9, GDH-TPI inh 4, RecA splice inh 17, Vc quorum ag -2 and UGM FP inh -1.
`Cc1nc2scc(C)n2c(=O)c1S(=O)(=O)NCc1ccccc1` gave Mtb FBA inh 24, Rv3671c inh 5, GDH-TPI inh 38*, RecA splice inh -7, Vc quorum ag inactive and UGM FP inh 3.
COc1cccc(-c2cnc(C(O)c3ccc(Cl)c(Cl)c3)[nH]2)c1 (centres undefined) was read as Mtb FBA inh -4, GDH-TPI inh 4 and Vc quorum ag inactive.
`N#Cc1ccccc1OCC(=O)Nc1ccc2c(c1)OCO2` gave Mtb FBA inh 5, GDH-TPI inh -4 and Vc quorum ag 0.
`Cc1c(C(=O)O)cccc1-c1ccc(/C=N/Nc2ccc(Br)cc2)o1` gave Mtb FBA inh 11, Rv3671c inh 7, GDH-TPI inh 22, RecA splice inh 2, Vc quorum ag 3 and UGM FP inh 1.
`COc1ccc(Nc2oc(-c3ccccc3)nc2C#N)cc1` gave Mtb FBA inh 3, Rv3671c inh 6, GDH-TPI inh 7, RecA splice inh -2, Vc quorum ag 0 and UGM FP inh 2.
